Data published in the supplement of paper PMC10849652.
Targets with a hit are over-represented here; the source holds about 7,900 in all. About 0.6% of all pairs of compound and target were hits.

compound: CC(C)(C)Cn1c(N)nc2ccc(-c3[nH]c(C(C)(C)C)nc3-c3ccc(F)cc3)nc21 [ralimetinib]; test: log2 fold change, soluble protein after heating vs DMSO (PISA); higher = thermal stabilisation; K562 cells, 10 uM, 30 min; active = over 0.2 and 3.5 SD of the protein, either way, in both replicates (recomputed)
In short: (§1)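 Values are thermal stability changes relative to control samples and are taken from duplicates. They are stated as log2 fold changes. Before quantification by TMTpro 16plex LC-MS/MS with equalised channel sums, K562 cells at 2×10^6 cells/mL were treated with 10 μM compound for 30 min, heated in aliquots for 3 min across 48°C-58°C, pooled, extracted in PBS with 0.5% NP-40 at 4°C, and centrifuged at 21,000xg for 90 min to give the soluble supernatant.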

UniProt Q9ULT8, sequence (Q9ULT8 whole entry, looked up): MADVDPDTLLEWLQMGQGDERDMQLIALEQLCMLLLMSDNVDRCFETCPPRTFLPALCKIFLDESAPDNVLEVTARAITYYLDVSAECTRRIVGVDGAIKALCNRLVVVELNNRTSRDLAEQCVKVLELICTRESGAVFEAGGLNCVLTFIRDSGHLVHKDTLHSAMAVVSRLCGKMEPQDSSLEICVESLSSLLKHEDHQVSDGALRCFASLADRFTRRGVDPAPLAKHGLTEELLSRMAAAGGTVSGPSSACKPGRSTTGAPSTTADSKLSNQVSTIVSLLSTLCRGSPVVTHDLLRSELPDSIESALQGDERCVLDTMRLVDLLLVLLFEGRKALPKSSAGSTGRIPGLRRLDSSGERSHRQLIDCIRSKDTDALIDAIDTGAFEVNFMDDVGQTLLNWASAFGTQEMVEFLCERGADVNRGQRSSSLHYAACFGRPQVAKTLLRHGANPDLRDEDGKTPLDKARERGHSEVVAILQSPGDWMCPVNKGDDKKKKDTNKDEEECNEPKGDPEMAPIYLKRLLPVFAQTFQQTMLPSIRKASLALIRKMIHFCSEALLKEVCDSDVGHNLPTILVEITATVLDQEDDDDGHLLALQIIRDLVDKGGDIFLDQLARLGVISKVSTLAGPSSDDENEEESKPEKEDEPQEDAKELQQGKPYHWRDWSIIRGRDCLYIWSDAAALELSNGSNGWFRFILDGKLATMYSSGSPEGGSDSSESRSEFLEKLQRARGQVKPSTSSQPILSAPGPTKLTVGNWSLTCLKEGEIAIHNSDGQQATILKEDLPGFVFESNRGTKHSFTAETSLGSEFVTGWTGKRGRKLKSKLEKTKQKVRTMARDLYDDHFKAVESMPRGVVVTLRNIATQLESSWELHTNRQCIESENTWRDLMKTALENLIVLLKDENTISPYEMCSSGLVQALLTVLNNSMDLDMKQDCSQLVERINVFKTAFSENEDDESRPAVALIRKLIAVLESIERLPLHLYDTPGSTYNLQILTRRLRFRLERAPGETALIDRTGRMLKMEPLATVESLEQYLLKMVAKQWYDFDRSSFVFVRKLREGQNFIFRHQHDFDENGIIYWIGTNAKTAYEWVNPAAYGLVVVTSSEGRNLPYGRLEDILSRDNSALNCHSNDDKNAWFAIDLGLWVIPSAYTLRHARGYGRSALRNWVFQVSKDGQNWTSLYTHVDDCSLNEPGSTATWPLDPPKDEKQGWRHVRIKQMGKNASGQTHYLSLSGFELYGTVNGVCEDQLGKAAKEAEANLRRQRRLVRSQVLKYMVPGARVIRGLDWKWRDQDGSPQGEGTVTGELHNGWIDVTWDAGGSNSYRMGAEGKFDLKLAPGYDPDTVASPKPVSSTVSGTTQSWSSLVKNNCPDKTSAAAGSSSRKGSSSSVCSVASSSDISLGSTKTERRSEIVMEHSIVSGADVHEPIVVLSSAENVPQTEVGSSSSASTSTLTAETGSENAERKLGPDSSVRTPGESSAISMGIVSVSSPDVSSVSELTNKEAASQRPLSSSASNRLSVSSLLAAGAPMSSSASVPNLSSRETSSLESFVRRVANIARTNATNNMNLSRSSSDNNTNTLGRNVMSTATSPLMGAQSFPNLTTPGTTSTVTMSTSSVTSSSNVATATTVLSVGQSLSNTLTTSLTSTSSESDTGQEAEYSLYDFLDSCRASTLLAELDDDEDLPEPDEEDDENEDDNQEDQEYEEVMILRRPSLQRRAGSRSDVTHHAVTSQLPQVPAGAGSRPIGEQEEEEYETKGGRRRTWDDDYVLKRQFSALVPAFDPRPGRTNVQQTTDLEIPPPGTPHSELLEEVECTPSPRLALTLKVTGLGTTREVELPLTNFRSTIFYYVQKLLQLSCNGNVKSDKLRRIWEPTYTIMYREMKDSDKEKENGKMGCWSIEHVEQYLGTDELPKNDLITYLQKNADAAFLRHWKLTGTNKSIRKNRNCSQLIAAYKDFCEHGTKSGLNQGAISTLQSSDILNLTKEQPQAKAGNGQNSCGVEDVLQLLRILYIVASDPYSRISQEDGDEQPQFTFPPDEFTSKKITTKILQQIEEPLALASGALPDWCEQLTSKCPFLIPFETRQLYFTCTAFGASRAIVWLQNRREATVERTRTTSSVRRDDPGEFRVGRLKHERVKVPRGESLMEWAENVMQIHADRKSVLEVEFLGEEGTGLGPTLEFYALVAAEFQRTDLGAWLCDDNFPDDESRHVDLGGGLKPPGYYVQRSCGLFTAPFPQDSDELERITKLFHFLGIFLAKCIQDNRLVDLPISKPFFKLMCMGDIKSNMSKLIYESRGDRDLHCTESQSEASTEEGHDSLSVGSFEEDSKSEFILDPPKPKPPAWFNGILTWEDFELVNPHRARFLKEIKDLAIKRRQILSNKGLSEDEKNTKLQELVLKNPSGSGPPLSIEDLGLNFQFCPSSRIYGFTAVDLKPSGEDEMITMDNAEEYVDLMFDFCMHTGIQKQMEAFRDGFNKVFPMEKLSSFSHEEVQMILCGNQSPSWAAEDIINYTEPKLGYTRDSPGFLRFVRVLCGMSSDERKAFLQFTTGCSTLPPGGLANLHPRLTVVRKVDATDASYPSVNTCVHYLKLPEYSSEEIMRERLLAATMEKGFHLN
UniProt Q86VS8, sequence (Q86VS8 whole entry, looked up): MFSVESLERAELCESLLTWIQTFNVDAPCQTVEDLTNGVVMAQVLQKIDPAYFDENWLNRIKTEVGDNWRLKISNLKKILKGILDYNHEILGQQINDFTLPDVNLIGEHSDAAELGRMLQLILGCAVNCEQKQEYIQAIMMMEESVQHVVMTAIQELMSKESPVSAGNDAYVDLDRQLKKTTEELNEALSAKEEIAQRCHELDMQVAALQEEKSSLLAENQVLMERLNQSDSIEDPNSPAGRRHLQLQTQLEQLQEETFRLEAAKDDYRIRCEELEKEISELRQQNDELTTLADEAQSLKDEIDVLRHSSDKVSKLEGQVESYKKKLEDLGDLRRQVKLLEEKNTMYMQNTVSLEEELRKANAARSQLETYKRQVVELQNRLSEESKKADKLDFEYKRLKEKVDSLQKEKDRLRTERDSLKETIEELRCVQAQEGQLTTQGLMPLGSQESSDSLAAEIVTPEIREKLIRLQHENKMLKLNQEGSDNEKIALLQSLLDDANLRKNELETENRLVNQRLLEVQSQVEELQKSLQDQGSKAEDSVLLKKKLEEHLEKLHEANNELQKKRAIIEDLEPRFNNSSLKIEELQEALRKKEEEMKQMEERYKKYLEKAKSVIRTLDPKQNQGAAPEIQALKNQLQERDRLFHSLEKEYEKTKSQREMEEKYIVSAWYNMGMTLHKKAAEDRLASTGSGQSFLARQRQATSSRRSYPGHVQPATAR
UniProt Q6Y7W6, sequence (Q6Y7W6 whole entry, looked up): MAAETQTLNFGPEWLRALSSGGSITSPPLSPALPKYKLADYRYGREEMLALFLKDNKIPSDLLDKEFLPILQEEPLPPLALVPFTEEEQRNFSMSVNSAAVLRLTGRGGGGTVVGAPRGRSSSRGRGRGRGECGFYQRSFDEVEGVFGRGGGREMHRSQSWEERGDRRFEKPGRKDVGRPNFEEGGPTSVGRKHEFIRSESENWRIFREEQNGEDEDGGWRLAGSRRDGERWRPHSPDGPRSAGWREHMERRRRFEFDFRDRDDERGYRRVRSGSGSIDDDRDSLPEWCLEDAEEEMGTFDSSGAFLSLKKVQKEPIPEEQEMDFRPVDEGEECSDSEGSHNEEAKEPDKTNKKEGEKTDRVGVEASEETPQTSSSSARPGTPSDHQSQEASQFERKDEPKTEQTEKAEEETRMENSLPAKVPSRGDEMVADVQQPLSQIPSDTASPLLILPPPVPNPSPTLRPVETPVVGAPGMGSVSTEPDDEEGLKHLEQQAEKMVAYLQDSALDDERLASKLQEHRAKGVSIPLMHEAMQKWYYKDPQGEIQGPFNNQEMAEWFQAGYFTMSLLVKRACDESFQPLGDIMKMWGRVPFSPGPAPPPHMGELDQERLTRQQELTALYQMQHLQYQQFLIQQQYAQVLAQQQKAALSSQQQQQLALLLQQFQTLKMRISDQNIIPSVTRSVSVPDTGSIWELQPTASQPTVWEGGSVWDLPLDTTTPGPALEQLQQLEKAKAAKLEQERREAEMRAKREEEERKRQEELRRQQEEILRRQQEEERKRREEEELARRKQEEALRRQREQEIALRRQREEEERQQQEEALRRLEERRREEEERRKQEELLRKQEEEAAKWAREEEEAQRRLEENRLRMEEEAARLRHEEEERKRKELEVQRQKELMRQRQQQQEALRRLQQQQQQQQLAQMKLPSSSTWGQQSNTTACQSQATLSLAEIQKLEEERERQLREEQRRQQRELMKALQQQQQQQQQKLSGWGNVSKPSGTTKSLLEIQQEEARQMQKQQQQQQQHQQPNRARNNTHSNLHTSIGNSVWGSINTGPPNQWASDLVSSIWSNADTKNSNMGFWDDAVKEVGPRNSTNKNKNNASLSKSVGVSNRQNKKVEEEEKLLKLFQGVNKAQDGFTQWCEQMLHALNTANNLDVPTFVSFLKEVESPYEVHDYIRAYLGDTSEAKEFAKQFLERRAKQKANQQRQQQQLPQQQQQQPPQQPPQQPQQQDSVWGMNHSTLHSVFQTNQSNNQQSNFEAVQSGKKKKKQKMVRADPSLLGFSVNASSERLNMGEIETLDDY
UniProt P0CL80, sequence (P0CL80 whole entry, looked up): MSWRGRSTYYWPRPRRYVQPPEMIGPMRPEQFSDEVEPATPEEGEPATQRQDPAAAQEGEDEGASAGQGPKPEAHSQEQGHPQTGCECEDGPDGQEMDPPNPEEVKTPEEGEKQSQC
UniProt Q9BUP3, sequence (Q9BUP3 whole entry, looked up): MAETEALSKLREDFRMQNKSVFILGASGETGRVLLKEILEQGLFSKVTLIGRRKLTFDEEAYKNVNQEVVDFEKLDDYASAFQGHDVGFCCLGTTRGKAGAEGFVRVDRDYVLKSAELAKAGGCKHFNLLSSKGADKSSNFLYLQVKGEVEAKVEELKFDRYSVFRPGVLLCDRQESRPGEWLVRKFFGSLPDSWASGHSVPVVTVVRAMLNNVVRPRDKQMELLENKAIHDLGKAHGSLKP
UniProt P63218, sequence (P63218 whole entry, looked up): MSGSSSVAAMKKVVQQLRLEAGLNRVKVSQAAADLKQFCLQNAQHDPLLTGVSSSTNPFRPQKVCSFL

| Target | log2 fold change |
| --- | --- |
| HMGB3 (UniProt O15347) | 0.163 (inactive) |
| HNRNPUL1 (UniProt Q9BUJ2) | 0.005 (inactive) |
| FANCD2 isoform 1 (UniProt Q9BXW9) | -0.082 (inactive) |
| HOOK3 (UniProt Q86VS8) | 0.033 (inactive) |
| HECTD1 (UniProt Q9ULT8) | 0.054 (inactive) |
| HDGFL2 (UniProt Q7Z4V5) | -0.019 (inactive) |
| GTF2E1 (UniProt P29083) | -0.018 (inactive) |
| IFI30 (UniProt P13284) | -0.05 (inactive) |
| GSK3B isoform 2 (UniProt P49841) | -0.005 (inactive) |
| GIGYF2 (UniProt Q6Y7W6) | -0.041 (inactive) |
| GPAT4 (UniProt Q86UL3) | -0.058 (inactive) |
| HTATIP2 isoform 3 (UniProt Q9BUP3) | 0.077 (inactive) |
| H2AZ1 (UniProt P0C0S5) | 0.247 (inactive) |
| IFRD2 isoform 2 (UniProt Q12894) | -0.045 (inactive) |
| GEMIN5 (UniProt Q8TEQ6) | 0.034 (inactive) |
| HIC2 (UniProt Q96JB3) | 0.218 (inactive) |
| GTF2B (UniProt Q00403) | 0.044 (inactive) |
| IDH3A (UniProt P50213) | -0.085 (inactive) |

| Target | log2 fold change |
| --- | --- |
| HNRNPF (UniProt P52597) | 0.098 (inactive) |
| GAGE12F (UniProt P0CL80) | -0.038 (inactive) |
| GDE1 (UniProt Q9NZC3) | 0.02 (inactive) |
| GLB1 (UniProt P16278) | -0.009 (inactive) |
| FASTKD1 (UniProt Q53R41) | 0.013 (inactive) |
| GALNT4 (UniProt Q8N4A0) | -0.003 (inactive) |
| HHEX (UniProt Q03014) | -0.059 (inactive) |
| HPCAL1 (UniProt P37235) | -0.117 (inactive) |
| GNG5 (UniProt P63218) | 0.072 (inactive) |
| GLYR1 (UniProt Q49A26) | 0.088 (inactive) |
| HLTF (UniProt Q14527) | -0.016 (inactive) |
| GTF2E2 (UniProt P29084) | -0.012 (inactive) |
| HADHB (UniProt P55084) | 0.068 (inactive) |
| HBZ (UniProt P02008) | -0.052 (inactive) |
| FBXO42 (UniProt Q6P3S6) | -0.064 (inactive) |
| GALNT11 (UniProt Q8NCW6) | 0.065 (inactive) |
| GNB2 (UniProt P62879) | 0.016 (inactive) |

compound: CC(C)(O)CC(=O)NCCn1ccc2ncnc(Nc3ccc(Oc4cccc(C(F)(F)F)c4)c(Cl)c3)c21; test: as above
In short: as §1

| Target | log2 fold change |
| --- | --- |
| HMGB3 (UniProt O15347) | -0.007 (inactive) |
| HNRNPUL1 (UniProt Q9BUJ2) | 0.027 (inactive) |
| FANCD2 isoform 1 (UniProt Q9BXW9) | -0.029 (inactive) |
| HOOK3 (UniProt Q86VS8) | -0.109 (inactive) |
| HECTD1 (UniProt Q9ULT8) | -0.048 (inactive) |
| HDGFL2 (UniProt Q7Z4V5) | 0.041 (inactive) |
| GTF2E1 (UniProt P29083) | -0.178 (inactive) |
| IFI30 (UniProt P13284) | 0.063 (inactive) |
| GSK3B isoform 2 (UniProt P49841) | -0.07 (inactive) |
| GIGYF2 (UniProt Q6Y7W6) | -0.124 (inactive) |
| GPAT4 (UniProt Q86UL3) | -0.09 (inactive) |
| HTATIP2 isoform 3 (UniProt Q9BUP3) | 0.651 (active) |
| H2AZ1 (UniProt P0C0S5) | 0.031 (inactive) |
| IFRD2 isoform 2 (UniProt Q12894) | 0.013 (inactive) |
| GEMIN5 (UniProt Q8TEQ6) | -0.049 (inactive) |
| HIC2 (UniProt Q96JB3) | 0.065 (inactive) |
| GTF2B (UniProt Q00403) | -0.215 (inactive) |
| IDH3A (UniProt P50213) | -0.044 (inactive) |

| Target | log2 fold change |
| --- | --- |
| HNRNPF (UniProt P52597) | -0.086 (inactive) |
| GAGE12F (UniProt P0CL80) | 0.02 (inactive) |
| GDE1 (UniProt Q9NZC3) | -0.033 (inactive) |
| GLB1 (UniProt P16278) | 0.048 (inactive) |
| FASTKD1 (UniProt Q53R41) | -0.316 (inactive) |
| GALNT4 (UniProt Q8N4A0) | -0.41 (active) |
| HHEX (UniProt Q03014) | -0.064 (inactive) |
| HPCAL1 (UniProt P37235) | -0.018 (inactive) |
| GNG5 (UniProt P63218) | -0.084 (inactive) |
| GLYR1 (UniProt Q49A26) | 0.093 (inactive) |
| HLTF (UniProt Q14527) | -0.022 (inactive) |
| GTF2E2 (UniProt P29084) | -0.033 (inactive) |
| HADHB (UniProt P55084) | -0.155 (inactive) |
| HBZ (UniProt P02008) | -0.042 (inactive) |
| FBXO42 (UniProt Q6P3S6) | -0.093 (inactive) |
| GALNT11 (UniProt Q8NCW6) | 0.018 (inactive) |
| GNB2 (UniProt P62879) | 0.013 (inactive) |
